This is a sample that favours compounds with a hit; in the whole collection about 2.8% have one here.
PI5P4K alpha inh – blocks human PI5P4K alpha kinase activity; max response, %; P48426; hit rate 1.2% among 330,000; PI5P4Kalpha enzyme, ADP-Glo luminescence, 60 min; hits give low values; active = max response of -50% or lower; inconclusive = between -30% and -50%; inactive = -30% or higher; also: value at the top dose of about 77 µM; % is scaled to controls: 0 for no effect and ±100 for the full control effect
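qHTS, 1536-well: enzyme/substrate mix, compound by pin tool, 5 microM ATP final; RT 60 min; ADP-Glo reagents 1 (45 min) then 2 (30 min); luminescence.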
WRN inhibitor – inhibitors of human WRN helicase. hit rate 0.46% among 360,000. AID 651768. Potency, µM (doses to about 114 µM), for the others: top-dose activity change, negative = inhibition, hits mostly inhibitors. Q14191. WRN helicase unwinding, fluorescent forked duplex, kinetic; also: potency is read from the fitted curve at half-maximal effect; % is scaled to controls: 0 for no effect and ±100 for the full control effect; nearly all actives have a fitted effect of over 55% in size
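Kinetic fluorescence helicase assay: unwinding of a quenched forked DNA duplex (100 nM final) with 2 mM ATP final raises red fluorescence (525/598 nm). Compounds sat 15 min at room temperature with 20 nM WRN beforehand.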
POLI inh – DNA polymerase iota (human) inhibition | Q9UNA4 | Potency, µM (doses to about 115 µM), without a hit: at the highest dose activity, negative = inhibition, actives largely listed as inhibitors | Pol iota fluorescent replication assay, 10 min | hit rate 1% among 390,000; also: potency is read from the fitted curve at half-maximal effect
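Pol iota at 10 nM preincubated 15 min with compounds at room temperature; reaction started with fluorescent substrate, 50 nM final. Fluorescence read kinetically at 0 and 10 min; buffer-only wells as negative control.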
POLB inh – DNA polymerase beta (human) inhibition; Pol beta primer extension/strand displacement, fluorescence kinetic; Potency, µM (highest dose often 114 µM), inactives show top-dose activity change, negative = inhibition, usual class: inhibitors; hit rate 1.3% among 340,000; also: potency is read from the fitted curve at half-maximal effect; % is scaled to controls: 0 for no effect and ±100 for the full control effect
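Kinetic readout of DNA synthesis with strand displacement by Pol beta. Compound and 10 nM enzyme sit 15 min at room temperature; 50 nM substrate starts the reaction, read immediately and at 10 min.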
Pol eta inh – blocks human DNA polymerase eta activity | hit rate 1.2% among 390,000 | Potency, µM (highest dose often 114 µM), for inactives: at the highest dose activity change, negative = inhibition, actives largely listed as inhibitors | Q9Y253 | recombinant Pol eta, fluorescent DNA replication assay; also: potency is read from the fitted curve at half-maximal effect; % is scaled to controls: 0 for no effect and ±100 for the full control effect
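Pol eta (10 nM) was preincubated with compounds for 15 min at room temperature, after which fluorescent replication substrate (50 nM final) was added to start the reaction. Fluorescence was read kinetically at 0 and 10 min.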
Pol kappa inh – DNA polymerase kappa (human) inhibition | hit rate 0.53% among 400,000 | Potency, µM (titrated, usually from 107 µM), inactives show at the top dose activity, negative = inhibition, hits mostly inhibitors | Q9UBT6 | purified Pol kappa, fluorescent DNA synthesis assay, 10 min | AID 588579; also: potency is read from the fitted curve at half-maximal effect; % is scaled to controls: 0 for no effect and ±100 for the full control effect
Target sequence (Q9UBT6 whole entry, looked up): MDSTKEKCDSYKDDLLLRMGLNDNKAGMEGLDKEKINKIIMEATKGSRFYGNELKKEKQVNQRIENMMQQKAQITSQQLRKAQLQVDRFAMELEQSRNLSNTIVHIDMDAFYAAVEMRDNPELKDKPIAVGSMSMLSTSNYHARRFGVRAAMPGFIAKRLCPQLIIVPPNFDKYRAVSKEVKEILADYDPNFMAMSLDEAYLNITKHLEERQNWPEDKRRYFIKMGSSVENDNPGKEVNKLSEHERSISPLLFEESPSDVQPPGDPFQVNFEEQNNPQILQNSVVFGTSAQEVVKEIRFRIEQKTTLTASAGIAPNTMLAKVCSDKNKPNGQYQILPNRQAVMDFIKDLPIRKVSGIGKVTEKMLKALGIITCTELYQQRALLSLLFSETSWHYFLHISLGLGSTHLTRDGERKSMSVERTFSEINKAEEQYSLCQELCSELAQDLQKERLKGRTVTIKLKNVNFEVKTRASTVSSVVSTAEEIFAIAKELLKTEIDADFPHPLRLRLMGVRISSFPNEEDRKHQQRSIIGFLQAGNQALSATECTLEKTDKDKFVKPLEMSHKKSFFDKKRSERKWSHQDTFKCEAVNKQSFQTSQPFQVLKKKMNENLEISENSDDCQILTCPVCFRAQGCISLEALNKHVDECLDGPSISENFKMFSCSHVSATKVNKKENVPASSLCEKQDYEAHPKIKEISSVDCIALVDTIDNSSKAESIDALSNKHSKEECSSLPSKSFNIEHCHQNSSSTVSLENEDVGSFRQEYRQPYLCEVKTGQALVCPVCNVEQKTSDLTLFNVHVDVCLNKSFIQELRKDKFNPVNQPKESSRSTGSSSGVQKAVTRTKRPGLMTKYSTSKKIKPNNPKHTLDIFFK
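Pol kappa 10 nM + cpd, 15 min RT; start w/ substrate 50 nM final; fluorescence kinetic read, 0 and 10 min. Neg ctrl: buffer, no enzyme.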
The depositor's hits bear a star; [ ] = dose if it differs, or a comment. Unless noted, calls follow the shape of the dose curve; as a rule, active = well fitted curve in the direction sought with a large enough effect; inconclusive = small, poorly fitted or top-dose-only effect, or another doubt; inactive = no such curve, though single readings can be large; an effect the other way counts as inactive or inconclusive.

`COc1cc(C)ccc1OCCOc1cc(C)ccc1Cl` gave PI5P4K alpha inh 1, WRN inhibitor 4%, POLI inh 5%, POLB inh 13µM*, Pol eta inh -27% and Pol kappa inh -8%.
Screening O=C(CCCCCCCC(=O)NNC(=O)Nc1ccccc1)NNC(=O)Nc1ccccc1 returned PI5P4K alpha inh -6, WRN inhibitor -34%, POLI inh inconclusive, POLB inh 32µM*, Pol eta inh -29% and Pol kappa inh -32%.
CC(/C=N/NC(=O)c1ccc(CN2c3cccc4cccc(c34)S2(=O)=O)cc1)c1ccccc1 (centres undefined) was read as PI5P4K alpha inh inconclusive, WRN inhibitor -29%, POLI inh -6%, POLB inh 6%[57.1 µM], Pol eta inh inconclusive and Pol kappa inh -6%.
Screening CCCC(O)c1nc2ccccc2n1CCCOc1ccc(Cl)cc1 (centres undefined) returned POLI inh 52%, POLB inh 7%, Pol eta inh -18% and Pol kappa inh 5%.
CC(C)N(Cc1ccccc1)C(=O)CN1C(=O)NC2(CCOc3ccccc32)C1=O (centres undefined) was read as PI5P4K alpha inh -2, WRN inhibitor -1%, POLI inh 5%, Pol eta inh -2% and Pol kappa inh -8%.
For O=C(Nc1cccc(OC(F)(F)F)c1)c1cccc2c(-c3cccnc3)coc12 the results were PI5P4K alpha inh 1 and WRN inhibitor -12%.
`COc1cc(OC)c(OC)cc1/C=C/C(=O)OCC(=O)Nc1c(C)n(C)n(-c2ccccc2)c1=O` gave PI5P4K alpha inh -5, WRN inhibitor -1%, POLI inh -14%, Pol eta inh -6% and Pol kappa inh -9%.
O=C(O)c1cc(N/N=C/c2ccc(-c3ccccc3)cc2)ccc1Cl was read as PI5P4K alpha inh inconclusive, WRN inhibitor -21%, POLI inh -6%, POLB inh 89µM*, Pol eta inh inconclusive and Pol kappa inh -2%.
COc1ccc(NC(=O)c2cc(C3CCCCN3C(=O)c3cccs3)on2)c(C)c1 (centres undefined) was read as PI5P4K alpha inh 3 and WRN inhibitor -1%.
O=C(O)CSc1ccccc1C(=O)O was read as PI5P4K alpha inh 2, WRN inhibitor -1%, POLI inh 16%, POLB inh 0%, Pol eta inh 4% and Pol kappa inh -5%.
`CCN1CCN(Cc2ccc(NC(=O)c3ccc(C)c(NC(=O)c4nccn4C)c3)cc2C(F)(F)F)CC1` gave PI5P4K alpha inh -5, WRN inhibitor 9%, POLI inh 12%, POLB inh 5%, Pol eta inh -14% and Pol kappa inh 0%.
`S=c1[nH]nc(-c2cccc(Cl)c2)n1/N=C/c1ccc(-c2ccccc2Br)o1` gave PI5P4K alpha inh -2, WRN inhibitor 5%, POLI inh 3%, POLB inh 22%, Pol eta inh inconclusive and Pol kappa inh 0%.
CC1(C(=O)NC2CCCCC2)CCC(=O)N1CC(F)(F)F (centres undefined) was read as PI5P4K alpha inh -1 and WRN inhibitor 3%.
Screening CCCc1nn2c(=O)cc(COC(=O)c3ccc(NC(=O)COc4ccccc4F)cc3)nc2s1 returned POLI inh 9%, POLB inh 12%, Pol eta inh -17% and Pol kappa inh 4%[60.1 µM].
Nc1c(O)cccc1C(=O)O was read as PI5P4K alpha inh -23, WRN inhibitor -5%[11.6 µM], POLI inh 40µM*, Pol eta inh -2% and Pol kappa inh inconclusive.
COc1c(O)cc2oc(-c3ccc(O)cc3)cc(=O)c2c1O was read as PI5P4K alpha inh -29, WRN inhibitor -11%, POLI inh -7%, POLB inh inconclusive, Pol eta inh -8% and Pol kappa inh inconclusive.
Fc1cccc(-c2nnn3c2nc(NCCc2ccccc2)c2ccccc23)c1 was read as POLI inh 28%, POLB inh 15%, Pol eta inh -13% and Pol kappa inh 3%.
`CCc1ccc(NC(=O)Cn2ccn(-c3ccc(OC)cc3)c(=O)c2=O)cc1` gave POLI inh 11%, POLB inh 32µM*, Pol eta inh -6% and Pol kappa inh -11%.
For O=C(CCS(=O)(=O)c1ccccc1)Nc1ccc(Cl)cn1 the results were PI5P4K alpha inh -5, WRN inhibitor -9%[57.1 µM], POLI inh 17%, POLB inh 32µM*, Pol eta inh -4% and Pol kappa inh -17%.
Screening CC(C)(C)n1ncc2c(=O)n(Cc3cccc(F)c3)cnc21 returned POLI inh -10% and Pol kappa inh 8%.
CCn1cc(C(=O)NC(=S)Nc2ccccc2Br)cn1 was read as PI5P4K alpha inh -60*, WRN inhibitor 0%, POLI inh 21%, POLB inh 1%, Pol eta inh -15% and Pol kappa inh 1%.
`Cc1cc(SCC(=O)c2cccc([N+](=O)[O-])c2)nc(=O)[nH]1` gave PI5P4K alpha inh -58*, WRN inhibitor -13%[11.6 µM], POLI inh inconclusive, POLB inh -25%, Pol eta inh 20µM* and Pol kappa inh 79µM*.
O=C1C=CC(=O)N1CCNc1ncc(C(F)(F)F)cc1Cl was read as PI5P4K alpha inh -18, WRN inhibitor -9%, POLI inh 28%, POLB inh inconclusive, Pol eta inh -12% and Pol kappa inh -16%.
Cn1nnnc1SCCNCc1ccccc1OCc1ccccc1 was read as PI5P4K alpha inh -2, WRN inhibitor -32%[57.1 µM], POLI inh 14%, POLB inh 28µM*, Pol eta inh -6% and Pol kappa inh 3%.
CC(=O)Nc1cccc(-c2cc(C)c3cc4c(cc3n2)OCO4)c1 was read as PI5P4K alpha inh -23, WRN inhibitor -23%, POLI inh inconclusive, POLB inh 40µM*, Pol eta inh 8% and Pol kappa inh -20%.
`O=C(CSc1ccccc1)Nc1ccc(C(=O)Nc2ccc(O)cc2)cc1` gave PI5P4K alpha inh -11, WRN inhibitor -7%, POLI inh -19%, POLB inh 79µM*, Pol eta inh -3% and Pol kappa inh -10%.
Screening COc1ccc(N(C)S(=O)(=O)c2c(C)[nH]c(=O)[nH]c2=O)c(OC)c1 returned PI5P4K alpha inh -1, WRN inhibitor -2%, POLI inh 89µM*, POLB inh 3%, Pol eta inh -13% and Pol kappa inh -7%.
`COc1ccccc1NS(=O)(=O)c1ccc(C(=O)NCC(c2ccccc2OC)N2CCCC2)cc1` (centres undefined) gave PI5P4K alpha inh -5, WRN inhibitor 9%, POLI inh 12%, Pol eta inh -18% and Pol kappa inh 7%.
For CC(=O)c1ccc(NC(=O)c2sc(-n3nc(C)c(Cc4ccccc4)c3C)nc2C)cc1 the results were POLI inh -1%, POLB inh 1%, Pol eta inh 5% and Pol kappa inh -3%.
For CCC1=NN2C(=N)/C(=C\c3cccn3-c3ccc(C)c(C)c3)C(=O)N=C2S1 the results were PI5P4K alpha inh -19, WRN inhibitor -19%, POLI inh 20%, POLB inh inconclusive, Pol eta inh inconclusive and Pol kappa inh 2%.
`O=[N+]([O-])c1ccc(N/N=C/c2ccc(O)c(O)c2O)c(S(=O)(=O)N2CCOCC2)c1` gave PI5P4K alpha inh -98*, WRN inhibitor inconclusive, POLI inh inconclusive, POLB inh inconclusive, Pol eta inh inconclusive and Pol kappa inh inconclusive.

Source: PubChem BioAssay
